Test results published in PubChem BioAssay AID602384 (National Center for Advancing Translational Sciences (NCATS), 2012).
Calls of active or inactive are those of the source. Calls come from the whole dose curve; as a rule, active = well fitted curve in the direction sought with a large enough effect; inactive = no such curve, though single readings can be large or run the other way.

molecular target: Pyruvate kinase PKM (Homo sapiens) (UniProt P14618); assay: qHTS for Activators of Human Muscle Isoform 2 Pyruvate Kinase: Extended Characterization; conditions: purified PKM2, ATP production, Kinase-Glo luminescence
Sequence (P14618 whole entry, looked up, canonical isoform): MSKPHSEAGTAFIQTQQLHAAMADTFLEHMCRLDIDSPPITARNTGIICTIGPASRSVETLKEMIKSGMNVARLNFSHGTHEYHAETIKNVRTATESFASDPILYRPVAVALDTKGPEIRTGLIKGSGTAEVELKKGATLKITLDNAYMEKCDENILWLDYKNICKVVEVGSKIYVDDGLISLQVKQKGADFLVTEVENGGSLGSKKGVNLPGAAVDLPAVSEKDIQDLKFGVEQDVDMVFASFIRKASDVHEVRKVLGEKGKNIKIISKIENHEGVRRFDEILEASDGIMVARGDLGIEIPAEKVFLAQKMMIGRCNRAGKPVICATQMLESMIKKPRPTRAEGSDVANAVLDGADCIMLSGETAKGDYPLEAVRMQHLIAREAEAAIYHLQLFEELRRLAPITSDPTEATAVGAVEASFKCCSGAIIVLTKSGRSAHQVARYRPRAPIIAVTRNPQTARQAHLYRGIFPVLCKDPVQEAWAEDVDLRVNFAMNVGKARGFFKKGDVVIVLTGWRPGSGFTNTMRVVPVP
Experimental: Human pyruvate kinase muscle 2 (hPK-M2) enzyme was supplied as a highly purified (>95% pure) preparation from Harvard Medical School and assayed for its ability to generate ATP from ADP using phosphoenolpyruvate (PEP) as a substrate. ATP generation was detected in a coupled reaction by luciferase-mediated luminescence, an ATP-dependent process. Pyruvate kinase substrates, PEP and ADP, were present in the assay at Km and approximately 10-fold below Km respectively. The enzyme was assayed at an intermediate level of activity to screen for both inhibitors and activators. NIH Chemical Genomics Center [NCGC] NIH Molecular Libraries Probe Centers Network [MLPCN] MLPCN Grant: MH085679 Assay Submitter (PI): Matthew G. Vander Heiden, Harvard Medical School
Three uL of substrate mix (at r.t.) in assay buffer (50 mM Imidazole pH7.2, 50 mM KCl, 7 mM MgCl2, 0.01% Tween 20, 0.05% BSA) was dispensed into white solid bottom 1,536 well microtiter plates so that the final concentrations of substrates in the assay were 0.1 mM ADP and 0.5 mM PEP. 23 nL of compound were delivered by a pin tool and 1 uL of enzyme mix (final concentration of 0.1 nM) in assay buffer (4 degree Celsius) was added. Plates were incubated at room temperature for 1 hour. Two uL of detection mix (Kinase-Glo, Promega; at 4 degree Celsius protected from light) was added and luminescence read by a ViewLux (Perkin Elmer) at 1 second exposure/plate. Data were normalized to the uninhibited (column 3) and AC100 inhibition (no enzyme in column 2). To monitor activation, the first column contained a titration of the activator, NCGC00031955-03 (16-point 1:2 dilutions in duplicate starting at 57 uM) and the first 16 rows of column 4 contained 57 uM of NCGC00031955-03.

Potency, active:
COc1cccc(Cn2ncc3c4sc(S(C)=O)cc4n(C)c3c2=O)c1 (stereo not given) 0.073 µM
Cc1cc2c(s1)c1cnn(Cc3cc(F)c(F)cc3F)c(=O)c1n2C 1.12 µM
Cc1cc2c(s1)c1cnn(Cc3cc(F)ccc3F)c(=O)c1n2C 1.12 µM
Cc1cc2c(s1)c1cnn(Cc3ccc(F)cc3F)c(=O)c1n2C 0.891 µM
Cc1cc2c(s1)c1cnn(Cc3c(Cl)ccc(C)c3F)c(=O)c1n2C 1.26 µM
